Laboratory results as given in PubChem BioAssay AID686979 (National Center for Advancing Translational Sciences (NCATS), 2013).
The campaign covered roughly 420,000 compounds. About 50,000 (12%) were called active. Another 26% or so got no clear call; they are omitted. What follows is part of a selection rich in actives, with near analogues and random picks from the rest. A number with no mark means an inactive call. Calls come from the whole dose curve; as a rule, active = well fitted inhibition curve with a large enough effect; inconclusive = small, poorly fitted or top-dose-only effect; inactive = flat fitted curve, though single readings scatter.

Experiment: qHTS for Inhibitors of human tyrosyl-DNA phosphodiesterase 1 (TDP1): qHTS in cells in presence of CPT; note: nearly all actives have a fitted effect of over 55% in size
Conditions: chicken DT40 Tdp1-/-;hTDP1 cells + 20 nM CPT, ATP luminescence, 48 h; series mostly up to 46.2 µM; activity change, negative = growth inhibition: at the top concentration
Outline: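 Cell growth measured by CellTiter-Glo luminescence after a minimum 48 h, 37 C compound exposure with 20 nM CPT in Tdp1-knockout DT40 cells stably expressing hTDP1, seeded 400/well; qHTS titration format.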
% is set by controls: 0 for no effect and ±100 for the full control effect; potency is the fitted concentration of half-maximal effect.

Row | Compound | activity change, negative = growth inhibition [%] | Potency
1 | Cc1ccc(S(=O)(=O)NCCCn2ccnc2)cc1C(=O)NC(C)C | -3.13 | 
2 | CC(O)c1nc2c(c(=O)n(C)c(=O)n2C)n1C (stereo unspecified) | 5.09 | 
3 | O=C(CN1CCCCCC1)Nc1ccc(Br)cc1[N+](=O)[O-] | -2.9 | 
4 | Cc1ccccc1N1CC(C(=O)Nc2ccc(S(=O)(=O)N3CCCC3)cc2)CC1=O (stereo unspecified) | -23.3 | 
5 | FC(F)(F)c1nnc2sc(-c3ccco3)nn12 | -5.91 | 
6 | Cn1c(=O)n(C)c2cc(S(=O)(=O)Nc3ccc(F)cc3)ccc21 |  | 16.4 µM (active)
7 | COc1ccc(-c2nc3c4ccccc4n(CC(=O)Nc4ccc(C(C)=O)cc4)c(=O)n3n2)cc1 | -4.12 | 
8 | Cc1cccc(NC(=O)C2CCCN(C(=O)Nc3ccc(F)cc3)C2)c1C (stereo unspecified) | -26.8 | 
9 | COc1ccc(CC(=O)OC(C)C(=O)Nc2ccc(S(N)(=O)=O)cc2)cc1 (stereo unspecified) | 1.71 | 
10 | CCn1c(N)c(Br)c(=O)[nH]c1=O | -19.5 | 
11 | COc1ccc(OCc2cccc(C(=O)N3CCCC3)c2)cc1 | -16.4 | 
12 | COc1ccc(-n2c(=O)c3sc4ccccc4c3n(CC(=O)Nc3cccc(C)c3)c2=O)cc1 | -11.5 | 
13 | CCCOCC(O)CC(CC)C(=O)NNC(=S)Nc1ccccc1 (stereo unspecified) | 0.982 | 
14 | CCCOc1cccc(C(=O)NCCCNC(=O)c2cccnc2)c1 | -1.65 | 
15 | COc1cc(C(CCN2CCN(c3ccccc3)CC2)c2c(OC)cc(OC)c3ccc(=O)oc23)cc(OC)c1OC (stereo unspecified) |  | 23.1 µM (active)
16 | CCOc1ccc(NC(=O)CN(C)CC(=O)NC(C)c2ccccc2)cc1OCC (stereo unspecified) | -9.01 | 
17 | CC(=O)c1cccc(Nc2ccc3cc(S(=O)(=O)N4CCC(C)CC4)ccc3n2)c1 |  | 18.4 µM (active)
18 | CSCCC(Nc1ccc(S(=O)(=O)N2CCOCC2)cc1[N+](=O)[O-])C(=O)OCC(=O)N(C(C)C)C(C)C (stereo unspecified) | -16.1 | 
19 | CC(=O)NCCC(=O)Nc1nc(C)c(Cc2ccc3c(c2)OCO3)s1 |  | inactive
20 | Cc1ccc(NC(=O)c2ccc(Cl)nc2)cc1S(=O)(=O)N1CCOCC1 |  | 10.3 µM (active)
21 | O=C1C(Cc2ccc(O)cc2)NC(=S)N1Cc1ccccc1 (stereo unspecified) | -3.2 | 
22 | Cc1ccc(CN2CCN(c3ccccc3Cl)CC2)o1 | -0.0371 | 
23 | COc1ccc(/C=N/Nc2nc3ccccc3c(=O)[nH]2)cc1 | -16.4 | 
24 | CN(C)C(CNC(=O)Cc1ccc([N+](=O)[O-])cc1)c1ccccc1 (stereo unspecified) | -2.26 | 
25 | O=C(O)CCC(=O)NCc1ccc2[nH]c3c(c2c1)CCCC3 | -3.68 | 
26 | COC(=O)C1=C(C(=O)OC)[C@@H]2N(Cc3ccccc3)c3ccccc3[C@@]23C[C@@H](C(=O)OC)N(S(=O)(=O)c2ccc(C(F)(F)F)cc2)C3=N1 | -26.2 | 

Row | Compound | activity change, negative = growth inhibition [%] | Potency
27 | c1ccc(-c2cn3c(n2)CCc2ccc4cccnc4c2-3)cc1 |  | 13 µM (active)
28 | CC(=O)C1=C(C)NC(=O)NC1c1ccc2c(c1)OCO2 (stereo unspecified) | 12.9 | 
29 | COc1ccc(CNC(=O)C2=Cc3cccc(OC)c3OC2)cc1OC | -8.55 | 
30 | Cn1nc(-c2ccccc2)c(CSc2cccc(Cl)c2)c1Cl |  | 16.4 µM (active)
31 | Cn1nnnc1SCC(=O)NNC(=O)c1ccc(Br)cc1 | 0.881 | 
32 | CCOC(=O)c1c(NC(=O)COC(=O)c2ccc(S(=O)(=O)C(F)F)cc2)sc(C(=O)N(C)C)c1C | -14.4 | 
33 | COc1ccccc1OCCNC(=O)C(CCSC)NC(=O)COc1ccccc1 (stereo unspecified) | -15.4 | 
34 | O=C(Nc1ccc(-n2cccn2)cc1)C1CCN(Cc2ccsc2)CC1 | 4.59 | 
35 | O=c1c2ccccc2nc2n1C(CSc1ccc(Cl)cc1)CN2 (stereo unspecified) | -1.74 | 
36 | Cc1nn(-c2ccccc2)c2c1C(=O)NC(=O)C(C)(C)C2 | -25.9 | 
37 | CCCc1nc(-c2ccccc2O)n(-c2ccccc2)n1 | -27.4 | 
38 | O=C(NC1(C(F)(F)F)NC(=O)N(C2CCCCC2)C1=O)c1ccco1 (stereo unspecified) | 29.4 | 
39 | CC(C)=C1SC(N2CCN(c3cccc(C)c3)CC2)=NC1=O |  | 20.6 µM (active)
40 | CCCc1cc(=O)n2[nH]c(C)c(-c3ccc(Cl)cc3)c2n1 |  | 20.6 µM (active)
41 | Nc1ncnc2c1cnn2C1CC(O)C(CO)O1 (stereo unspecified) | 14.9 | 
42 | CCCCNC(=O)CCn1nc(-c2ccc(Cl)cc2)ccc1=O | 23.4 | 
43 | COc1ccccc1OCCCn1c(-c2ccc(Cl)cc2)nc2ccccc2c1=O | -1.91 | 
44 | N#Cc1nc(COc2ccc(Cl)cc2)oc1N1CCCC1 | -22 | 
45 | O=[N+]([O-])c1c(NCCO)cc(Sc2nc3ccccc3s2)c2nonc12 |  | 0.82 µM (active)
46 | CNc1cncc(-c2cccc(C(=O)N3CCOCC3)c2)n1 | -12.1 | 
47 | C[C@@H]1CN([C@H](C)CO)C(=O)CCCn2cc(nn2)CO[C@H]1CN(C)S(=O)(=O)c1ccc(Oc2ccccc2)nc1 | -12.2 | 
48 | Cc1cc(C(=O)N2CCN(c3ccccn3)CC2)c(C)o1 |  | 17.8 µM (active)
49 | CC1CN(C(=O)c2ccccc2NS(=O)(=O)c2cccc([N+](=O)[O-])c2)CC(C)O1 (stereo unspecified) | -3.65 | 
50 | COc1ccc(NC(=O)C2CCC(CNS(=O)(=O)c3csc(C(N)=O)c3)CC2)cc1OC (stereo unspecified) | -4.23 | 
51 | O=C(C[C@H]1CC[C@H]2[C@@H](COC[C@H](O)CN2C(=O)c2ccccn2)O1)N1CCN(c2ccccc2)CC1 | -15.1 | 
